# Reference: PubChem BioAssay
# The source made the active and inactive calls. Unless noted, no rule for the calls is given here.
# Assays:
# [1] = tested on: XIP peptide (Xip251-270) binding; assay: small-molecule binders of XIP peptide, primary screen, biochemical, small-molecule microarray, fluorescence 635/667 nm, 0.1 µg/mL protein (AID 1182); conditions: fluorescent protein binding, 635 nm, higher = more signal, called active from +8 up or from −8 down
# [2] = tested on: XIP peptide (Xip251-270); assay: small-molecule binders of XIP peptide, primary screen, biochemical, small-molecule microarray, fluorescence 635/667 nm, 0.5 µg/mL protein (AID 1183); conditions: small-molecule microarray binding, fluorescence 635 nm; higher = more signal
# [3] = Plasmodium falciparum growth inhibition, primary screen, strain 3D7, DAPI fluorescence, 100 nL (AID 1184);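 also: parasites grown inside human red blood cells in medium with human serum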; conditions: P. falciparum 3D7 growth, 3 d, higher = more signal
# [4] = target: Homeobox protein Hox-A13 (Mus musculus) (UniProt Q62424); assay: inhibitors of HoxA13-DNA binding, primary screen, biochemical, fluorescence polarization, labeled oligonucleotide (AID 1185); conditions: 15 min, higher = more signal, called active from +8 up or from −8 down
# [5] = inhibitors of hydroxyurea-induced Chk1 phosphorylation, primary screen, imaging, HeLa, phospho-Chk1 antibody, percent positive cells (AID 1186); conditions: hydroxyurea-induced phospho-Chk1 immunofluorescence imaging, higher = more signal
# [6] = inhibitors of hydroxyurea-induced Chk1 phosphorylation, primary screen, imaging, HeLa, phospho-Chk1 nuclear intensity (AID 1187); conditions: hydroxyurea-induced phospho-Chk1 immunofluorescence imaging, higher = more signal
# Sequence of Homeobox protein Hox-A13 (Mus musculus) (Q62424 whole entry, looked up): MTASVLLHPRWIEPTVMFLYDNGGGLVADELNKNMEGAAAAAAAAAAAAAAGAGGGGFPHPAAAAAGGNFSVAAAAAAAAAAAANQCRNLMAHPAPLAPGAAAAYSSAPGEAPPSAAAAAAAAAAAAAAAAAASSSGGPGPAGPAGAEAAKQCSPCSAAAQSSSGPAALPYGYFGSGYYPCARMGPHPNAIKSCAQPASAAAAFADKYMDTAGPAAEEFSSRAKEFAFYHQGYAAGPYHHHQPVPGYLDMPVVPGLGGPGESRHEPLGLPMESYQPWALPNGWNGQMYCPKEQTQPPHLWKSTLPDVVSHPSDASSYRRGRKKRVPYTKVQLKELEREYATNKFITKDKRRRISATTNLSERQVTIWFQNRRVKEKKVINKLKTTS
Structure (SMILES),composite z-score [1],composite z-score [2],z-score [3],z-score [4],z-score [5],z-score [6]
CN(C)C(=O)[C@@]1(CCS(=O)(=O)c2ccccc2)N=C(c2ccc(OCCCO)cc2)O[C@H]1c1ccccc1N=[N+]=[N-],0.266 (inactive),0.723,-2.56,-5.61 (inactive),-0.268 (inactive),-0.701 (inactive)
COC(=O)C1=CC(CCCO)=CC(C2CC2)N(Cc2cccc(OC(F)(F)F)c2)C=C1C(=O)OC (stereo not drawn),0.737 (inactive),0.668,-1.37,-7.83 (inactive),-0.316 (inactive),-0.0702 (inactive)
COC(=O)[C@@]1(Cc2ccc(OC)cc2)[C@@H]2[C@@H](CC(=O)[C@H]2CC(=O)C(=O)N2CCCC2)CN1C(=O)c1ccccc1,0.506 (inactive),0.807,-0.937,-2.95 (inactive),-0.961 (inactive),-1.03 (inactive)
C[N+](C)(C)CCCCCCNC(=O)[C@H]1C[C@H]2C(=O)NCC(=O)N2[C@H]1c1cccc(OCCO)c1,1.32 (inactive),0.695,0.138,-3.97 (inactive),0.145 (inactive),0.136 (inactive)
CC(C)C(=C=CC[C@@H](O)c1ccccc1OCCO)C[C@@H](O)c1cc(Cl)cc(Cl)c1O,1.25 (inactive),0.748,-1.39,-3.09 (inactive),-0.059 (inactive),0.189 (inactive)
O=C1OCCC/C=C\[C@H]2OC34C=CCN(Cc5ccccc5)C(=O)[C@H]3N(CCCCCO)C(=O)[C@@H]4C12 (stereo partly drawn),0.105 (inactive),-0.6,0.259,-5.04 (inactive),-0.312 (inactive),0.249 (inactive)
[N-]=[N+]=Nc1ccccc1[C@@H]1OC(c2ccc(OCCCO)cc2)=N[C@]1(Cc1ccccc1)C(N)=O,0.0123 (inactive),0.0246,-2.06,-5.43 (inactive),-0.707 (inactive),-0.543 (inactive)
COC(=O)[C@@]1(Cc2ccc(F)cc2)[C@H]2c3cc(C(=O)N(C)C)n(CCO)c3C[C@H]2CN1C(=O)c1ccccc1,1.79 (inactive),0.39,0.196,-4.71 (inactive),-0.0514 (inactive),0.138 (inactive)
